# From PubChem BioAssay (EPA / NIEHS)
# Where “and” joins values, the source holds several entries; their conditions need not be identical. Equal entries are not always repeated. Inconclusive results are not listed. Where a structure was tested more than once in an assay, its records may differ in their call. Calls of active or inactive are those of the source. Rule for the calls, unless noted: active = hit-call score of the fitted dose curve at least 0.9, where 1 is the maximum; inactive = score below 0.9.
# What was measured:
# [1] = CCTE_Shafer_MEA_dev_mutual_information_norm: CCTE's Neural Network Formation Assay for Mutual Information Normalization, Shafer Lab (AID 2284091)
# Outline: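 Shared information across electrodes, tracked on days 5, 7, 9 and 12 of network development and collapsed as trapezoidal area under the curve. Rat cortical cultures were treated continuously from plating, with treatment renewed at feeds on DIV 5 and 9; DMSO baseline, negative-direction fit.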
# [2] = CCTE_Shafer_MEA_dev_correlation_coefficient_mean: CCTE's Neural Network Formation Assay for Mean Correlation Coefficient, Shafer Lab (AID 2284093)
# Outline: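 Read-out: well-mean correlation coefficient of spike trains between electrode pairs, collapsed over four recording days as trapezoidal area-under-the-curve. Developing rat cortical neuron networks grown on MEAs received test chemical continuously from plating.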
# [3] = CCTE_Mundy_HCI_hNP1_Pro_ResponderAvgInten: CCTE's Proliferation Assay in human neuroprogenitor cells, Mundy Lab (AID 2284224; active = hit-call score of the fitted dose curve at least 0.9, where 1 is the maximum)
# Outline: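 Proliferation was scored as BrdU labelling intensity in human neural progenitors derived from WA09 embryonic cells, measured 26.25 hours after chemical dosing. Activity was fitted relative to DMSO.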
# [4] = BSK_BT_PBMCCytotoxicity: PBMC Cytotoxicity Assessment in the BioMAP Diversity Plus: BT Assay (AID 2284225); details: primary human B cells with PBMC;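 note: PBMC viability measured by Alamar Blue dye reduction fluorescence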
# Outline: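 Viability by Alamar Blue reduction (6 h, ex/em 546/580 nm) after 90 h culture of SEB/TSST-1-activated PBMC (20 ng/mL each) given compound 1 h before activation. DMSO served as baseline for curve fitting.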
# [5] = read-out: Secreted IgG (sIgG), gene 3500; experiment: BSK_BT_sIgG: BioMAP Diversity Plus: BT Assay for Secreted IgG (sIgG) Biomarker Activity (AID 2284226); details: primary human B cells with PBMC
# Outline: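 ELISA quantitation of secreted IgG from human B cells co-cultured with PBMC, sampled 24 h post-dosing. Values fitted relative to DMSO vehicle as baseline, positive fitting direction.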
# [6] = BSK_BT_Bcell_Proliferation: Viability Assessment in the BioMAP Diversity Plus: BT Assay for B cell Proliferation (AID 2284227); details: primary human B cells with PBMC
# Outline: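 SRB-based protein staining (0.1% SRB after 10% TCA fixation, 560 nm) quantifies proliferation in human B cells co-cultured with PBMC, 72 h post-dosing, with signal gain scored relative to DMSO negative control.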
# [7] = read-out: Interleukin 17A (IL17A), IL17A (gene 3605); experiment: BSK_BT_xIL17A: BioMAP Diversity Plus: BT Assay for Interleukin 17A (IL17A) Biomarker Activity (AID 2284229); details: primary human B cells with PBMC
# Outline: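 B cells co-cultured with PBMC were exposed to test chemicals, and secreted IL-17A was quantified 24 h after dosing by Luminex xMAP bead immunoassay. Activity was fitted in the gain direction against DMSO as baseline.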
# [8] = read-out: Tumor necrosis factor (Homo sapiens) (UniProt P01375); experiment: BSK_BT_xTNFa: BioMAP Diversity Plus: BT Assay for Tumor necrosis factor alpha (TNF-alpha) Biomarker Activity (AID 2284230); details: primary human B cells with PBMC
# Outline: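 Compounds were added to a B cell plus PBMC co-culture, and after 24 h secreted TNF-alpha was quantified with Luminex xMAP technology, with responses fitted upward from the DMSO control.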
# [9] = read-out: Vascular cell adhesion molecule 1 (VCAM1), VCAM1 (gene 7412); experiment: BSK_MyoF_VCAM1: BioMAP Diversity Plus: MyoF Assay for Vascular cell adhesion molecule 1 (VCAM1) Biomarker Activity (AID 2284231); details: primary human lung fibroblasts
# Outline: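 Primary human lung fibroblasts were dosed with test chemical for 24 h, then cell-surface VCAM-1 was measured by ELISA. Activity was fitted in the positive direction against DMSO as negative control and baseline.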
# [10] = read-out: Collagen I, COL1A1 (gene 1277); experiment: BSK_MyoF_CollagenI: BioMAP Diversity Plus: MyoF Assay for Collagen I Biomarker Activity (AID 2284238); details: primary human lung fibroblasts
# Outline: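 Human lung fibroblasts were exposed to test chemical for 24 h, then Collagen I was quantified by ELISA. Activity was fitted in the increasing direction against DMSO as the negative control and baseline.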
# [11] = read-out: Collagen III, COL3A1 (gene 1281); experiment: BSK_MyoF_CollagenIII: BioMAP Diversity Plus: MyoF Assay for Collagen III Biomarker Activity (AID 2284239); details: primary human lung fibroblasts
# Outline: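 Human lung fibroblasts were dosed with chemicals and, 24 hours later, collagen III was measured by ELISA. Activity was fitted in the positive direction against the DMSO negative-control baseline.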
# [12] = CCTE_Mundy_HCI_hNP1_Casp3_7: CCTE's Caspase-Glo 3/7 Assay in human neuroprogenitor cells for Apoptosis, Mundy Lab (AID 2284240)
# Outline: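 Apoptosis is scored by activated caspase-3/7 luminescence in WA09-derived neural progenitor cells, measured 26.5 h after chemical dosing. Values represent gain of signal relative to DMSO vehicle.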
# [13] = CCTE_Mundy_HCI_hNP1_CellTiter: CCTE's Cell Titer-Glo 2 Assay in human neuroprogenitor cells for Viability, Mundy Lab (AID 2284241; active = hit-call score of the fitted dose curve at least 0.9, where 1 is the maximum)
# Outline: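 Human neural progenitor cells (hNP1, WA09-derived) were plated on poly-L-ornithine/laminin and grown 40 to 44 hours at 37 °C, 5% CO2 before chemical addition. Twenty-four hours later, ATP was measured by CellTiter-Glo luminescence; loss of signal versus DMSO indicates reduced viability.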
# [14] = read-out: Interleukin 17F (IL17F), IL17F (gene 112744); experiment: BSK_BT_xIL17F: BioMAP Diversity Plus: BT Assay for Interleukin 17F (IL17F) Biomarker Activity (AID 2284243); details: primary human B cells with PBMC
# Outline: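 B cell/PBMC co-culture (human primary), 24 h compound exposure; sIL-17F by Luminex xMAP; gain-of-signal fit vs DMSO baseline.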
# [15] = read-out: Actin alpha 1 (ACTA1), ACTA1 (gene 58); experiment: BSK_MyoF_ACTA1: BioMAP Diversity Plus: MyoF Assay for Actin alpha 1 (ACTA1) Biomarker Activity (AID 2284244); details: primary human lung fibroblasts
# Outline: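 alpha-SMA levels read by ELISA against DMSO baseline, 24 h post-dose, in primary human lung fibroblasts. Parallel cultures stained with 0.1% SRB after 10% TCA fixation (560 nm) to flag overt cytotoxicity.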
# [16] = read-out: Interleukin 2 (IL2), IL2 (gene 3558); experiment: BSK_BT_xIL2: BioMAP Diversity Plus: BT Assay for Interleukin 2 (IL2) Biomarker Activity (AID 2284245); details: primary human B cells with PBMC
# Outline: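 Secreted IL-2 was read by Luminex xMAP from B cells co-cultured with PBMC (human primary) 24 h post-dosing; activity was analysed as gain of signal relative to DMSO vehicle.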
# [17] = read-out: Basic fibroblast growth factor (bFGF), FGF2 (gene 2247); experiment: BSK_MyoF_bFGF: BioMAP Diversity Plus: MyoF Assay for Basic fibroblast growth factor (bFGF) Biomarker Activity (AID 2284246); details: primary human lung fibroblasts
# Outline: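 bFGF was measured by ELISA in primary human lung fibroblasts 24 h after chemical addition. Signal was analysed as positive-direction change relative to DMSO baseline.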
# [18] = read-out: Monokine induced gamma interferon (MIG), CXCL9 (gene 4283); experiment: BSK_KF3CT_MIG: BioMAP Diversity Plus: KF3CT Assay for Monokine induced gamma interferon (MIG) Biomarker Activity (AID 2284248); details: primary human keratinocytes with fibroblasts
# Outline: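 Human keratinocyte plus foreskin fibroblast primary co-culture dosed with test chemical for 24 h; MIG level measured by ELISA and fitted in the positive direction against DMSO as baseline.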
# [19] = read-out: Interleukin 6 (IL6), IL6 (gene 3569); experiment: BSK_BT_xIL6: BioMAP Diversity Plus: BT Assay for Interleukin 6 (IL6) Biomarker Activity (AID 2284228); details: primary human B cells with PBMC
# Outline: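 Human B cell plus PBMC co-culture exposed to test chemical for 24 h; secreted IL-6 quantified by Luminex xMAP bead assay. Activity fitted in the positive direction against DMSO as negative control and baseline.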
# [20] = read-out: Collagen IV, COL4A1 (gene 1282); experiment: BSK_MyoF_CollagenIV: BioMAP Diversity Plus: MyoF Assay for Collagen IV Biomarker Activity (AID 2284247); details: primary human lung fibroblasts
# Outline: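 Collagen IV quantified by ELISA in human lung fibroblast cultures 24 h after chemical treatment, with DMSO as baseline. Parallel SRB staining (0.1% SRB after TCA fixation, 560 nm) flags overt cytotoxicity.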
# Chain of Tumor necrosis factor (Homo sapiens) (P01375 whole entry, looked up): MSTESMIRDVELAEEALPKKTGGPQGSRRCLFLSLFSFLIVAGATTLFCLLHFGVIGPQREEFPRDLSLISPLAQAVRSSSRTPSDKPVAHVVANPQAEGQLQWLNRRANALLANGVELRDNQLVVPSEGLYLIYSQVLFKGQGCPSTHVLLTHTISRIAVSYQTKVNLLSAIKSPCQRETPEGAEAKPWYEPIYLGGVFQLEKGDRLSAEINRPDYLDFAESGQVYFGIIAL
smiles,measurement,setting,value
CCN(CCO)S(=O)(=O)C(F)(F)C(F)(F)C(F)(F)C(F)(F)C(F)(F)C(F)(F)C(F)(F)C(F)(F)F,outcome,[1],inactive
same,outcome,[2],inactive
same,outcome,[3],inactive
same,outcome,[4],inactive
same,AC50,[5],16.6 µM (active)
same,AC50,[6],46.4 µM (active) and 30 µM (active)
same,AC50,[7],20.2 µM (active) and 21.2 µM (active)
same,AC50,[8],21.7 µM (active) and 30 µM (active)
same,AC50,[9],12.6 µM (active) and 13 µM (active)
same,AC50,[10],19.9 µM (active) and 20.3 µM (active)
same,AC50,[11],18.9 µM (active) and 23.2 µM (active)
same,outcome,[12],inactive
same,outcome,[13],inactive
same,AC50,[14],13 µM (active) and 12.6 µM (active)
same,AC50,[15],19.5 µM (active)
same,outcome,[15],inactive
same,AC50,[16],26.7 µM (active) and 25.7 µM (active)
same,AC50,[17],43 µM (active)
same,outcome,[17],inactive
same,AC50,[18],22.7 µM (active) and 31.6 µM (active)
O=C(O)C(F)(F)C(F)(F)C(F)(F)OC(F)(C(F)(F)F)C(F)(F)F,outcome,[4],inactive
same,outcome,[5],inactive
same,outcome,[6],inactive
same,outcome,[19],inactive
same,outcome,[7],inactive
same,outcome,[8],inactive
same,outcome,[9],inactive
same,outcome,[10],inactive
same,outcome,[11],inactive
same,outcome,[12],inactive
same,outcome,[13],inactive
same,outcome,[14],inactive
same,outcome,[15],inactive
same,outcome,[16],inactive
same,outcome,[17],inactive
same,outcome,[18],inactive
O=C=NCc1cccc(CN=C=O)c1,outcome,[4],inactive
same,outcome,[5],inactive
same,outcome,[6],inactive
same,outcome,[19],inactive
same,outcome,[7],inactive
same,outcome,[8],inactive
same,outcome,[9],inactive
same,outcome,[10],inactive
same,outcome,[11],inactive
same,outcome,[14],inactive
same,outcome,[15],inactive
same,outcome,[16],inactive
same,outcome,[17],inactive
same,outcome,[20],inactive
O=S(=O)(O)CCC(F)(F)C(F)(F)C(F)(F)C(F)(F)F,outcome,[1],inactive
same,outcome,[2],inactive
same,outcome,[4],inactive
same,outcome,[5],inactive
same,outcome,[6],inactive
same,outcome,[19],inactive
same,outcome,[7],inactive
same,outcome,[8],inactive
same,outcome,[9],inactive
same,outcome,[10],inactive
same,outcome,[11],inactive
same,outcome,[14],inactive
same,outcome,[15],inactive
same,outcome,[16],inactive
same,outcome,[17],inactive
same,outcome,[20],inactive
same,outcome,[18],inactive
NC(=O)C(F)(F)C(F)(F)C(F)(F)F,outcome,[1],inactive
same,outcome,[2],inactive
same,outcome,[4],inactive
same,outcome,[5],inactive
same,outcome,[6],inactive
same,outcome,[7],inactive
same,outcome,[8],inactive
same,outcome,[9],inactive
same,outcome,[10],inactive
same,outcome,[11],inactive
same,outcome,[14],inactive
same,outcome,[15],inactive
same,outcome,[16],inactive
same,outcome,[17],inactive
same,outcome,[20],inactive
same,outcome,[18],inactive
NC(O)(C(F)(F)F)C(F)(F)F,outcome,[1],inactive
same,outcome,[2],inactive
same,outcome,[4],inactive
same,outcome,[5],inactive
same,outcome,[6],inactive
same,outcome,[7],inactive
same,outcome,[8],inactive
same,outcome,[9],inactive
same,outcome,[10],inactive
same,outcome,[11],inactive
same,outcome,[12],inactive
same,outcome,[13],inactive
same,outcome,[14],inactive
same,outcome,[15],inactive
same,outcome,[16],inactive
same,outcome,[17],inactive
same,outcome,[18],inactive
